# Screening results: PubChem, National Center for Advancing Translational Sciences (NCATS)
# mIDH1 inhibitor – blocks human mutant IDH1 R132H enzyme. O75874. IDH1-R132H enzyme, NADPH consumption, diaphorase/resazurin fluorescence. Potency, µM (titrated, usually from 76.6 µM), inactives show top-dose activity change, negative = inhibition, actives largely listed as inhibitors. 390,000 compounds, 0.093% hits; further: nearly all actives have a fitted effect of over 65% in size
#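 IDH1-R132H (0.5 ug/mL dispensed) in pH 7.5 Tris buffer was preincubated 30 min with compound, then given a substrate mix of 0.016 mM NADPH and 2 mM alpha-KG for 80 min at room temperature; remaining NADPH was read by diaphorase/resazurin fluorescence.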
# rTrxR1 inhibitor – blocks rat thioredoxin reductase 1; Potency, µM (doses to about 114 µM), for the others: top-dose activity change, negative = inhibition, usual class: inhibitors; AID 588453; 390,000 compounds, 1% hits; recombinant rTrxR1, NADPH fluorescence consumption, selenite substrate; further: nearly all actives have a fitted effect of over 65% in size
# Target sequence (O89049 whole entry, looked up): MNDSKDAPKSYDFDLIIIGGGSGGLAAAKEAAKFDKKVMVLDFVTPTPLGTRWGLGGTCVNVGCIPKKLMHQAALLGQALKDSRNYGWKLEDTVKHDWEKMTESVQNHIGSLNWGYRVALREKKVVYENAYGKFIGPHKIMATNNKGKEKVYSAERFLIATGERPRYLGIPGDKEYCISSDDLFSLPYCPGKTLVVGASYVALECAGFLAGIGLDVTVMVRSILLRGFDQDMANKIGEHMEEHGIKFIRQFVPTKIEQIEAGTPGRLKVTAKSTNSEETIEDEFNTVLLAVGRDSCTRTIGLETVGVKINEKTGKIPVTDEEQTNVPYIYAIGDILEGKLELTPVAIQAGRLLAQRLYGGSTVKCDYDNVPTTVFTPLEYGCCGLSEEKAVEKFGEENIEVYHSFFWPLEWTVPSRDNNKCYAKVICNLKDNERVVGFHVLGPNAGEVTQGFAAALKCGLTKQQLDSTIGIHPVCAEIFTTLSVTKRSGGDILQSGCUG
#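 Rat TrxR1 (90 nM in the dispensed reagent) was pre-reduced with 400 uM NADPH for 5 min at room temperature, then incubated with compound for 15 min. After 400 uM selenite was added, NADPH fluorescence (Ex 340/Em 450 nm) was followed for 8 min.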
# Sfp inh – blocks B. subtilis Sfp PPTase activity | 310,000 compounds, 3.5% hits | Biochemical Sfp PPTase activity, qHTS | Q9F4F7 | AID 1490 | Potency, µM, for inactives: largest response in the series, negative = inhibition, most hits filed as inhibitors;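 further: the enzyme is Sfp with the accession as filed and its product quenches rhodamine fluorescence; 0% = enzyme reaction without inhibitor and -100% = no enzyme wells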
#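 With Hepes-Na pH 7.6 buffer containing 10 mM MgCl2, Sfp (15 nM) modified BHQ-2-YbbR (12.5 uM) using rhodamine-CoA (5 uM). Two reads 30 minutes apart at 525/598 nm yielded each well's rate.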
# PLK1 PBD inh – blocks phosphopeptide binding to human PLK1 polo-box domain. AID 720504. Potency, µM, for inactives: max response, negative = inhibition, hits mostly inhibitors. P53350. Plk1 PBD binding of FITC phosphopeptide, fluorescence polarization. 360,000 compounds, 2.8% hits; further: series mostly up to about 57 µM; nearly all actives have a fitted effect of over 65% in size
# VDR inh – blocks the human vitamin D receptor | P11473 | VDR-SRC2-3 peptide fluorescence polarization, 2 h | Potency, µM, for inactives: max response, negative = inhibition, actives largely listed as inhibitors | 400,000 compounds, 0.93% hits | AID 504847
#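 Fluorescence polarization assay measuring small-molecule disruption of VDR binding to the coregulator peptide SRC2-3. Compounds were pin-transferred (23 nl) into the reagent mix and incubated 2 h at room temperature before reading.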
# TrxR1 substrate – substrates of rat thioredoxin reductase 1 | Potency, µM (series often up to 114 µM), without a hit: top-dose activity change, negative = substrate turnover | 390,000 compounds, 0.01% hits | purified TrxR1 substrate turnover, NADPH consumption readout | AID 588456 | O89049; further: nearly all actives have a fitted effect of over 50% in size
#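 Rat TrxR1, dispensed at 90 nM, was prereduced with 400 uM NADPH (final) for 5 min at ~22 deg C, then incubated with compound 15 min before 400 uM selenite. A first-read NADPH fluorescence drop versus no-compound background flagged substrates.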
# The depositor's hits bear a star; ? = inconclusive; · = no result shown; ! = repeats disagree; [ ] = dose if it differs, or a comment. An excerpt weighted towards active compounds, which were near 5.2% of everything screened. The call rests on the fitted dose curve; in most records, active means well fitted curve in the direction sought with a large enough effect; inconclusive means small, poorly fitted or top-dose-only effect, or another doubt; inactive means no such curve, though single readings can be large; an effect the other way counts as inactive or inconclusive. Unless noted, on the % scale 0 is the no-effect control and ±100 the full control effect; potency means the concentration at half of the fitted maximal effect.
SMILES,mIDH1 inhibitor,rTrxR1 inhibitor,Sfp inh,PLK1 PBD inh,VDR inh,TrxR1 substrate
COc1cccc(NC(=O)CSc2nc3c(oc4ccccc43)c(=O)[nH]2)c1,0%,-13%,8%,-25%,-5%,-11%
c1ccc2oc(SCc3cn4ccsc4n3)nc2c1,4%,13%[57.1 µM],50µM*,-11%,-4%,-9%
CCN(Cc1ccccc1)c1ccc(/C=N/NS(=O)(=O)c2cccc([N+](=O)[O-])c2)cc1,-3%,-25%,?,?,-3%,-18%
Cc1ccc(S(=O)(=O)N2[C@@H](c3ccc(Br)cc3)C(C(=O)O)=CC[C@H]2c2ccc(Cl)cc2)cc1,-3%,6%,·,27µM*,-26%,3%
CC(C)(C)OC(=O)N[C@@H](CC(=O)OCc1ccccc1)C(=O)O,2%,8%,22%,27µM*,-5%,3%[57.1 µM]
Cc1cc(C)c(OCC(=O)OCCNC(=O)c2cccnc2)c(C)c1,0%,50µM*,2%,-12%,-21%,-3%
O=c1cc(-c2ccccc2O)oc2cc(O)cc(O)c12,·,·,-26%,·,·,·
CN(C)C(=O)c1ccc(NC(=O)Cn2nc(-c3ccccc3)c3ccccc3c2=O)cc1,-3%,18%,·,·,10%,11%
CCOC(=S)N/C(=N\S(=O)(=O)c1ccccc1)c1ccccc1,2%,-16%,18µM*,19µM*,-29%,4%
C/C(=N\O)C(=O)NCc1ccncc1,-3%,16%[57.1 µM],5%,-15%,3%,7%
CSc1ccccc1C(=O)Nc1ccccc1C(=O)NC(C)C,1%,8%[57.1 µM],-6%,30µM*,79µM*,-4%[57.1 µM]
N#CCSc1n[nH]c2nc3c(c(=O)n12)C1(CCCC1)Cc1ccccc1-3,2%,29%,89µM*,?,-9%,171%
Cc1cc(C2=CC(C)(c3cc(C)oc3C)Nc3nc(C(F)(F)F)nn32)c(C)o1 (stereo not drawn),·,·,13µM*,·,·,·
Cc1cc(OCC(=O)N2CCN(c3cccc(Cl)c3)CC2)c2c(C)c(C)c(=O)oc2c1,-4%,33%,40µM*,-15%,-16%,2%
CC(C)c1cccc(OCCCCN(C)C)c1,-1%,7%,79µM*,-6%,0%,-1%
Cc1nn(-c2cccc(Cl)c2)c2c1C(c1ccncc1)C(C#N)=C(N)O2 (stereo not drawn),0%,?,-9%,?,?,4%
Cc1cccc(CCNC(=O)Cn2ncc3c(=O)oc4ccccc4c32)c1,6%,1%,·,·,-5%,-5%
Cc1ccc2c(Cl)cc(Cl)c(OCC(=O)N3CCCC3)c2n1,2%,14%[57.1 µM],0%,27µM*,-25%,9%[57.1 µM]
O=C(Nc1ccc2nc(-c3ccco3)c(-c3ccco3)nc2c1)NC1CC1,4%,4.5µM*,5µM*,?,71µM*,1%
Cc1ccc2nc(N3C(=O)C(O)=C(C(=O)c4ccco4)C3c3ccc(C)o3)sc2c1 (stereo not drawn),5%,?,?,13µM*,-29%,7%
CC(OC(=O)Cc1ccc(Br)cc1)C(=O)NC1CCCCC1C (stereo not drawn),6%,13%,2%,-2%,-5%,0%
Cc1cccc(C(=O)OCC(=O)NCc2cccs2)c1,-10%,5%[57.1 µM],17%,-4%,-4%,0%[57.1 µM]
CC1(C(=O)NS(=O)(=O)c2ccc(Cl)cc2)CCN1C(=O)c1ccccc1 (stereo not drawn),·,·,·,-2%,·,·
Oc1oc(-c2ccco2)nc1C=Nc1ccccc1,-3%,-10%,17%,-6%,13%,3%
CN(C)C(=O)c1ccc(SC(=S)NCc2ccccc2)cc1,·,·,·,2.7µM*,·,·
SMILES,mIDH1 inhibitor,rTrxR1 inhibitor,Sfp inh,PLK1 PBD inh,VDR inh,TrxR1 substrate
COc1ccc(C(CC(=O)NCc2ccc(Cl)cc2)N2Cc3ccccc3C2=O)cc1OC (stereo not drawn),-12%,7%,·,·,3%,3%
CC(=O)OCC1=C(C(=O)O)N2C(=O)C(NC(=O)Cc3ccccc3)C2SC1 (stereo not drawn),·,?,?,·,-3%,-4%
Cc1cccc(-c2nc3nc(C)cc(NC(C)c4ccccc4)n3n2)c1 (stereo not drawn),15%,-7%[57.1 µM],·,·,11%,-8%[57.1 µM]
COc1cccc(-c2nc3c(c(C)nn3-c3ccccc3)c3cc(OC)c(OC)cc23)c1,?,10%,·,·,7%,31%
COC(=O)C1=C(C)[C@H](O)[C@@H](C)[C@](C)(c2cc(OC)c(C)c(OC)c2COc2ccccc2)O1,·,·,9%,·,0%,·
Cc1ccc([C@@H]2[C@@H]3C(=O)N(C)C(=O)[C@@H]3[C@]3(C)C(=O)N(Cc4ccccc4)CC(=O)N23)o1,-1%,?,-11%,-25%,2%,-8%
COC(=O)c1cccc(-n2c(CCC(=O)O)ccc2-c2ccc(OC)cc2)c1,-14%,?,·,·,-26%,8%
CCCn1c(=O)c2[nH]c(-c3ccccc3)nc2n(CCC)c1=O,·,·,-1%,·,7%,·
CC(=O)Nc1ccc2c(c1)c1ccccc1n2C(C)=O,9%,14%,26%,4%,?,5%
CCN(CC)C(=O)CSc1nc2c(sc(=S)n2CC)c(=O)n1-c1ccccc1,9%,-3%,8%,-4%,-1%,-9%
O=C1/C(=C/c2ccco2)N=C(N2CCCCC2)N1c1ccccc1,2%,71µM*,?,-1%,-8%,-13%
CC1=C(C)/C(=N\OS(=O)(=O)c2ccccc2)C=CC1=O,7%,?,40µM*,?,35µM*,-10%
Oc1ccc(NCc2ccc(OCc3ccccc3Cl)cc2)cc1,0%,45µM*,·,·,?,-11%
O=C(CN(Cc1ccc(F)cc1)C(=O)CNS(=O)(=O)c1ccccc1)NCc1ccco1,-2%,18%[0.0914 µM],-10%,-9%,-1%,-8%
Cc1ccc(C2SCC(=O)N2Cc2cn3ccsc3n2)o1 (stereo not drawn),1%,?,56µM*,-24%,-13%,3%
Nc1ncc([N+](=O)[O-])c(Oc2ccccc2F)n1,-4%,?,9%,-2%,8%,-15%
O=C(CCC(=O)N1CCN(c2ccc(Cl)c(Cl)c2)CC1)c1ccccc1,-5%,23%,-9%,0%,-2%,-5%
COc1ccc(C2CC(=O)Nc3cc(OC)c(OC)cc32)cc1 (stereo not drawn),-6%,·,·,-1%,·,·
CCOC(=O)CN1C(=O)S/C(=C/c2ccc(N3CCCCC3)o2)C1=O,10%,50µM*,14µM*,73%,-14%,0%
Brc1ccc(C2Nc3cccc4cccc(c34)N2)o1,16%,25µM*,?,-29%,-26%,3%
CNC(=O)CSc1nnc(NC(=O)Nc2ccccc2)s1,21%,-6%[57.1 µM],·,·,-3%,4%[57.1 µM]
